# Source: PubChem (several laboratories)
# eLon inh = inhibitors of E. coli Lon protease. purified E. coli Lon protease, fluorescence polarization. inhibition, % at 7.94 µM. hit rate 0.42% among 360,000. P0A9M0; in the data active means inhibition above about 13%, passing the limit was not always enough;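 further: 0% = enzyme with probe and DMSO and 100% = no enzyme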
# MCL1 BIM primary = inhibitors of human MCL1 binding to BIM-BH3 peptide | GST-MCL1 / FITC-Bim-BH3 fluorescence polarization | inhibition, % at 10.9 µM | hit rate 0.68% among 320,000 | AID 2057;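 active means inhibition above the mean inhibition of all tested compounds plus 3 SD, set per campaign, cut at about 40% in these data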;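 further: 0% = DMSO wells and 100% = unlabeled Bim-BH3 peptide control; higher means more loss of mP so more displacement of Bim peptide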
# Target sequence (Q07820 whole entry, looked up): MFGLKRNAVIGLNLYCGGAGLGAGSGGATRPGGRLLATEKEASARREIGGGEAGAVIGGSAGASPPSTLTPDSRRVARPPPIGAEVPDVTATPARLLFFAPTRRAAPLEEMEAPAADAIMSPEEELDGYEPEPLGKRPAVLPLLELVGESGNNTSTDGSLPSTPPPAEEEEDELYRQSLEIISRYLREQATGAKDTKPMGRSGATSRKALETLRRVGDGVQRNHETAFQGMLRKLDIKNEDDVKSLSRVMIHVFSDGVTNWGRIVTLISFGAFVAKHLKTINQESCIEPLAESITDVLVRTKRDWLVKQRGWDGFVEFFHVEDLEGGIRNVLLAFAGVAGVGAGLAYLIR
# EBV gp42 block = inhibitors of Epstein-Barr virus glycoprotein 42 | hit rate 0.42% among 220,000 | inhibition, % (tested at 21.74 µM) | Q1HVG2 | Fluorescence polarization binding assay, mP read-out; in the data active means inhibition above about 50%
# GLD-1 RNA inh = GLD-1-TGE RNA interaction inhibition (C. elegans) | hit rate 0.44% among 320,000 | AID 2280 | purified GLD-1 + fluorescein TGE RNA, fluorescence polarization | inhibition, % at 5.96 µM;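 active means percent inhibition above a per-plate cutoff, the plate mean of test compounds plus 3 SD, cut at about 30% in these data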;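 further: 0% = DMSO wells with GLD-1 and probe and 100% = wells lacking GLD-1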
# Bcl-xL primary = Bcl-xL (human) inhibition. Q07817. GST-Bcl-xL / FITC-Bim BH3 peptide fluorescence polarization. inhibition, % at 10.9 µM. hit rate 0.7% among 320,000;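 active means inhibition above the mean of all tested compounds plus 3 SD, cutoff set per campaign, cut at about 30% in these data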;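 further: 0% = DMSO wells and 100% = unlabeled Bim-BH3 peptide competitor; inhibitors lower millipolarization by displacing the labeled peptide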
# Target sequence (Q07817 whole entry, looked up): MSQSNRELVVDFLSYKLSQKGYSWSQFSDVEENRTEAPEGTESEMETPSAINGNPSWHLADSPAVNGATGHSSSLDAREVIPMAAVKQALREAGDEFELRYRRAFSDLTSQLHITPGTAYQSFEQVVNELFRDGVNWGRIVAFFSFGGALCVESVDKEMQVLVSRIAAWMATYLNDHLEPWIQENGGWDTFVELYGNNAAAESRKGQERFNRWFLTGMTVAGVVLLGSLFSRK
# MEX-5 binding = C. elegans MEX-5 TCR-2 RNA binding activity; AID 1832; Q9XUB2; activity score (negative = inhibition of binding), % at 10 µM; hit rate 0.38% among 300,000; MEX-5/FITC-TCR2 RNA binding, fluorescence polarization; stronger effect = lower value;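 active means inhibition past about -25% in most replicates, and total fluorescence under double the plate's negative control median, limit read from the data; inconclusive means replicates evenly split on the limit, or fluorescence at least double controls; inactive means too little inhibition in most replicates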;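 further: 0% = DMSO and -100% = 5 µM competing unlabeled TCR2 RNA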
# An asterisk follows results filed as active; i = inactive; ? = inconclusive; nt = no result given. A selection: hits, their analogues and other compounds. The true share with any hit is near 1.5%.
SMILES,eLon inh,MCL1 BIM primary,EBV gp42 block,GLD-1 RNA inh,Bcl-xL primary,MEX-5 binding
Cc1cc(C(=O)C(C(c2ccccc2)N2CCOCC2)N2CCOCC2)ccc1Cl (stereo unspecified),-8,nt,nt,nt,nt,nt
CCC[n+]1c2ccccc2cc2ccccc21,7,20,nt,29,37*,-19
CC1=C(C(=O)NCc2ccccc2)C(c2ccc(C)o2)n2ncnc2N1 (stereo unspecified),-1,42*,-9,30,38*,0
CN(C(=O)NC1CCCCC1)[C@H]1C[C@H]2c3[nH]c4ccccc4c3CCN2C(=O)[C@H]1CO,-12,nt,nt,nt,nt,nt
CC(/C=N/Nc1nc(C)cc(C)n1)=C\c1ccc(C(C)C)cc1,-3,-13,-16,7,-1,-4
Cc1ccc(CNC(=O)CN2c3cccc4cccc(c34)S2(=O)=O)cc1,-4,5,nt,22,42*,nt
CNC(=O)/C=C1\NC(C)(C)Cc2ccccc21,-1,-3,-19,-4,1,2
CC(C)(C)c1ccc(OCC(=O)Nc2ccc3c4c(cccc24)C(=O)NC3=O)cc1,18,nt,57*,nt,nt,-7
c1ccc2c(SCc3cn4ccccc4n3)nncc2c1,1,1,-4,3,54*,5
Cc1ccc2[nH]c(=O)c(C(c3nnnn3CC3CCCO3)N3CCCc4ccccc43)cc2c1 (stereo unspecified),-6,28,-9,12,42*,1
O=C1/C(=N\S(=O)(=O)c2cccs2)C([n+]2ccc(CCCc3ccccc3)cc2)=C([O-])c2ccccc21,-3,11,35,3,13,-40*
O=C(c1nc2ccccn2c1CN1CCC(Cc2ccccc2)CC1)N1CCCC1,-6,8,-9,4,4,1
CCOc1ccc(CCNC(=O)C2CCCN2C(=O)OCc2ccccc2)cc1OCC (stereo unspecified),-4,1,3,-3,0,1
Nc1ccc(N(CCO)CCO)cc1,9,43*,-6,22,42*,-28*
CCn1c(COc2cccc(C)c2)nnc1SCC(=O)CC(=O)Nc1ccccc1OC,-9,-8,3,4,-2,1
CC1=C/C(=C\C=C(C#N)C#N)N(C)c2ccccc21,-68,21,-29,-182,35*,3
Clc1ccc(CN2CC[C@H]3C=CCc4cccc(c43)C2)cc1,-3,0,nt,1,4,nt
NC(=Nc1ccc(N)cc1)C(N)=Nc1ccc(N)cc1,5,11,3,5,7,-30*
COc1cc(/C=C/C(=O)N2CCN(C(=O)/C=C/c3cc(OC)c(OC)c(OC)c3)CC2)cc(OC)c1OC,-4,0,nt,109*,4,2
Cc1cc(C)c(OCC(=O)OCC(=O)NCC2CCCCC2)c(C)c1,5,0,nt,2,1,1
CCOc1ccc(CN2CCN(Cc3nc4c(s3)CCCC4)CC2CCO)cc1 (stereo unspecified),1,8,-1,5,8,-1
COc1ccc(C2CC(c3ccccc3)n3nc(NC(=O)c4cccs4)nc3N2)cc1 (stereo unspecified),1,6,69*,5,6,1
COc1ccc(OC)c(NC(=O)C2CCN(S(=O)(=O)c3c(C)noc3C)CC2)c1,-5,2,-10,63*,3,1
CSc1nc(=S)c2[nH]c(=S)[nH]c2[nH]1,1,nt,0,nt,nt,-99*
CCOC(=O)C1=C(O)/C(=C/N(C)C)N=C1C,5,32,-14,23,36*,?
SMILES,eLon inh,MCL1 BIM primary,EBV gp42 block,GLD-1 RNA inh,Bcl-xL primary,MEX-5 binding
Cc1cc2[nH]c(=O)cc(-c3ccccc3)n2n1,0,5,nt,-2,5,0
CCSC1=NSC2=NC(=O)/C(=C\c3coc4ccccc4c3=O)C(=N)N12,-352,-12,88*,-148,-5,nt
COc1ccc(-c2cn[nH]c2-c2ccc(OCC(=O)NN)cc2O)cc1OC,2,7,nt,-3,3,-46*
N#Cc1c2nc3ccccc3nc2n2cc(NC(=O)c3ccc(F)cc3)ccc12,1,nt,106*,nt,nt,nt
CN(C)c1ccc(/C=N/N=C(N)N)cc1[N+](=O)[O-],-9,2,4,-3,4,-5
CN(C)S(=O)(=O)c1cc(NC(=O)CN2CCCc3ccccc32)ccc1Cl,-142,-15,6,-105,-6,-1
COCCn1c(=N)c(S(=O)(=O)c2ccc(F)cc2)cc2c(=O)n3ccccc3nc21,-7,-10,nt,-5,0,-8
Cc1nc(NC(=O)c2ccccc2)sc1-c1csc(Nc2ccc(C(=O)O)cc2)n1,-9,nt,71*,nt,nt,-3
O=C(/C=C/c1ccc(O)c(O)c1)OC(Cc1ccc(O)c(O)c1)C(=O)O (stereo unspecified),2,28,nt,2,20,-53*
Cn1c(=O)c2c(ncn2CC(=O)OCC(=O)NCc2ccccc2Cl)n(C)c1=O,-1,-5,-13,-3,4,-2
CC(C)NC(=O)C1(C)CCN1C(=O)c1ccc(F)c(Cl)c1 (stereo unspecified),10,nt,nt,nt,nt,nt
O=C(NC(=O)c1cnccc1C(F)(F)F)Nc1ccccc1,3,5,-4,2,2,-3
CC1Cc2ccccc2N1Cc1cc(=O)n2ccsc2n1 (stereo unspecified),10,26,29,11,33*,nt
Cc1ccc(S(=O)(=O)N2CCOCC2)cc1NC(=O)Cn1c(=O)ccn(Cc2ccccc2)c1=O,-7,nt,nt,nt,nt,nt
CC(=O)N1CCn2c3c(c(=O)c4cc(C)ccc42)CCC31 (stereo unspecified),1,23,-7,12,32*,-11
CCc1ccc(NC(=O)N(CCN2CCOCC2)Cc2ccc3c(c2)CCCN3CC)cc1,0,23,-21,1,24,-5
Cc1ccc(-n2ncc(Cl)c2C(=O)NC2CC2)cc1,-6,6,0,-9,-2,0
Cc1ccc2cc(C=C(C#N)C#N)c(N3CCCCC3)nc2c1,4,-6,117*,-3,0,-2
Cc1cc(Cl)ccc1NC(=S)NCC(O)c1ccccc1 (stereo unspecified),3,5,nt,1,0,2
